Test results published in PubChem BioAssay (NCI).
The panel holds about 79,000 compounds, 15% with a hit somewhere; the sample as a whole holds those more often. Activity calls are given as the source filed them. Rule as the data show it: active = growth inhibition above about 70%; inactive = the rest.

Experiments:
[1] = NCI Yeast Anticancer Drug Screen. Data for the rad50EPP+ strain (AID 151);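 also: 0% = growth of vehicle-treated control cultures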; details: S. cerevisiae rad50 mutant strain, active compounds read high
How it was run: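 Growth inhibition read against vehicle controls in rad50EPP+ yeast, a strain altered in DNA damage repair, after compound exposure.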

[2] = NCI Yeast Anticancer Drug Screen. Data for the mgt1 strain (AID 153); details: S. cerevisiae mgt1 mutant growth inhibition, active compounds read high
How it was run: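 mgt1 yeast grown with test compound; read-out is growth inhibition versus vehicle-treated cultures.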

[3] = NCI Yeast Anticancer Drug Screen. Data for the rad50 strain (AID 155);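 also: 0% = growth of vehicle-only cultures of the same strain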; details: S. cerevisiae rad50 strain growth inhibition, active compounds read high
How it was run: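 DNA repair mutant yeast, compound exposure, growth read-out; inhibition is taken relative to vehicle.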

[4] = NCI Yeast Anticancer Drug Screen. Data for the mec2-1 strain (AID 157); details: S. cerevisiae mec2-1 strain, active compounds read high
How it was run: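 Yeast mec2-1 mutant treated with compound. Readout: growth inhibition vs vehicle controls.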

[5] = NCI Yeast Anticancer Drug Screen. Data for the rad14 strain (AID 159);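 also: 0% = growth of vehicle-treated control cultures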; details: S. cerevisiae rad14 strain growth inhibition, active compounds read high
How it was run: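 DNA repair-defective yeast, compound-exposed; % growth inhibition derived by comparison with vehicle-treated controls.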

[6] = NCI Yeast Anticancer Drug Screen. Data for the sgs1 mgt1 strain (AID 161);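 also: 0% = growth of cultures given vehicle only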; details: S. cerevisiae sgs1 mgt1 strain, active compounds read high
How it was run: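 Mutant yeast exposed to compound; growth scored against vehicle-only wells.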

[7] = NCI Yeast Anticancer Drug Screen. Data for the CLN2oe strain (AID 163);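 also: 0% = growth of vehicle-only control cultures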; details: S. cerevisiae CLN2oe strain, active compounds read high
How it was run: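 Read-out: yeast growth inhibition, expressed relative to vehicle-only controls. The strain bears an engineered cell-cycle alteration.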

[8] = NCI Yeast Anticancer Drug Screen. Data for the cln2 rad14 strain (AID 165);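 also: 0% = growth equal to vehicle treated cultures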; details: S. cerevisiae cln2 rad14 strain, active compounds read high
How it was run: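 cln2 rad14 yeast strain; compound exposure; growth inhibition read vs vehicle controls.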

[9] = NCI Yeast Anticancer Drug Screen. Data for the bub3 strain (AID 167); details: S. cerevisiae bub3 mutant strain, active compounds read high
How it was run: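 In this screen, a yeast mutant lacking normal mitotic checkpoint function is challenged with compound. Relative growth versus vehicle gives the inhibition value.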

[10] = NCI Yeast Anticancer Drug Screen. Data for the wt2 strain (AID 169);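 also: 0% = growth of vehicle-treated yeast cultures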; details: S. cerevisiae wt2 strain growth inhibition, active compounds read high
How it was run: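 Read-out: growth inhibition versus vehicle-treated control cultures after compound exposure of the yeast strain.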

[11] = NCI Yeast Anticancer Drug Screen. Data for the mlh1 strain (AID 171);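 also: 0% = growth of vehicle-treated control cultures of the same strain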; details: S. cerevisiae mlh1 strain growth inhibition, active compounds read high
How it was run: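 Read-out: growth inhibition versus vehicle controls. Strain: engineered yeast with a defined DNA repair or cell cycle defect, compound-treated.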

[12] = NCI Yeast Anticancer Drug Screen. Data for the mlh1 rad18 strain (AID 175); details: S. cerevisiae mlh1 rad18 strain growth inhibition, active compounds read high
How it was run: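 Yeast w/ defined DNA-repair lesions; compound exposure; growth vs vehicle controls → % inhibition.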

[13] = NCI Yeast Anticancer Drug Screen. Data for the rad18 strain (AID 177); details: S. cerevisiae rad18 mutant growth inhibition, active compounds read high
How it was run: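 Readout: growth inhibition vs vehicle controls. Cells: genetically altered yeast strain, DNA repair defect.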

[14] = NCI Yeast Anticancer Drug Screen. Data for the wt1 strain (AID 149);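 also: 0% = growth of vehicle-treated wt1 cultures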; details: S. cerevisiae wt1 strain (SPY 50644) growth inhibition, active compounds read high
How it was run: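 wt1 strain grown with compound or vehicle; inhibition taken from the growth difference.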

[15] = NCI Yeast Anticancer Drug Screen. Data for the sgs1 strain (AID 173);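 also: 0% = growth of vehicle-only control cultures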; details: S. cerevisiae sgs1 mutant, active compounds read high
How it was run: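 Read-out: yeast growth inhibition relative to vehicle controls, following compound exposure of a strain with a defined DNA repair/cell cycle alteration.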

[16] = at 5.0 µM (retest, dose inferred, filed as 0.5)
[17] = at 50.0 µM (retest, dose inferred, filed as 5.0)

Measured: growth inhibition

O=[N+]([O-])c1ccc(S(=O)(=O)Cc2ccccc2)c([N+](=O)[O-])c1
inactive: [1]; at 1.2 µM 36% | [1]; at 3.7 µM 67% | [2]; at 1.2 µM 10% | [2]; at 3.7 µM 14% | [2]; at 11.0 µM 35% | [3]; at 1.2 µM 9% | [3]; at 3.7 µM 14% | [3]; [16] 65% | [3]; at 11.0 µM 41% | [4]; at 1.2 µM 12% | [4]; at 3.7 µM 18% | [4]; [16] 31% | [4]; at 11.0 µM 39% | [5]; at 1.2 µM 7% | [5]; at 3.7 µM 10% | [5]; at 11.0 µM 22% | [6]; [16] 46% | [7]; at 1.2 µM -1% | [7]; at 3.7 µM 7% | [7]; at 11.0 µM 21% | [7]; at 33.0 µM 61% | [8]; [16] 7% | [9]; at 1.2 µM 1% | [9]; at 3.7 µM 6% | [9]; [16] 56% | [9]; at 11.0 µM 44% | [10]; at 1.2 µM 7% | [10]; at 3.7 µM 15% | [10]; at 11.0 µM 37% | [11]; at 1.2 µM 9% | [11]; at 3.7 µM 17% | [11]; at 11.0 µM 35% | [12]; [16] 65% | [13]; at 1.2 µM 27% | [13]; at 3.7 µM 57%
active: [1]; at 11.0 µM 87% | [1]; at 33.0 µM 97% | [1]; at 100.0 µM 97% | [2]; at 33.0 µM 98% | [2]; at 100.0 µM 99% | [3]; at 33.0 µM 87% | [3]; [17] 100% | [3]; at 50.0 µM 99.5% | [3]; at 100.0 µM 98% | [4]; at 33.0 µM 96% | [4]; [17] 100% | [4]; at 50.0 µM 99.8% | [4]; at 100.0 µM 99% | [5]; at 33.0 µM 74% | [5]; at 100.0 µM 99% | [6]; [17] 100% | [6]; at 50.0 µM 99.5% | [7]; at 100.0 µM 95% | [8]; [17] 99% | [8]; at 50.0 µM 98.6% | [9]; at 33.0 µM 85% | [9]; [17] 99% | [9]; at 50.0 µM 99.4% | [9]; at 100.0 µM 95% | [10]; at 33.0 µM 98% | [10]; at 100.0 µM 98% | [11]; at 33.0 µM 93% | [11]; at 100.0 µM 99% | [12]; [17] 100% | [12]; at 50.0 µM 99.4% | [13]; at 11.0 µM 87% | [13]; at 33.0 µM 96% | [13]; at 100.0 µM 99%

CC12CCC(CC(=O)/C1=C(/Br)I)C2(C)C (stereo unspecified)
inactive: [14]; at 1.2 µM -3% | [14]; at 3.7 µM -2% | [14]; at 11.0 µM -1% | [14]; at 33.0 µM -6% | [14]; at 100.0 µM -1% | [1]; at 1.2 µM 1% | [1]; at 3.7 µM 5% | [1]; at 11.0 µM 7% | [1]; at 33.0 µM 12% | [1]; at 100.0 µM 3% | [3]; at 1.2 µM 1% | [3]; at 3.7 µM -3% | [3]; [16] 1% | [3]; at 11.0 µM -18% | [3]; at 33.0 µM 14% | [3]; at 100.0 µM 5% | [4]; at 1.2 µM 0% | [4]; at 3.7 µM -2% | [4]; [16] -19% | [4]; at 11.0 µM -5% | [4]; at 33.0 µM 5% | [4]; at 100.0 µM -3% | [5]; at 1.2 µM 1% | [5]; at 3.7 µM 1% | [5]; at 11.0 µM 2% | [5]; at 33.0 µM 3% | [5]; at 100.0 µM 2% | [6]; [16] -9% | [7]; at 1.2 µM -1% | [7]; at 3.7 µM 4% | [7]; at 11.0 µM 2% | [7]; at 33.0 µM 0% | [7]; at 100.0 µM 6% | [8]; [16] 40% | [8]; [17] 68% | [8]; at 50.0 µM 63% | [9]; at 1.2 µM 5% | [9]; at 3.7 µM 11% | [9]; [16] -11% | [9]; at 11.0 µM 18% | [9]; at 33.0 µM 24% | [9]; at 100.0 µM 10% | [10]; at 1.2 µM -2% | [10]; at 3.7 µM -1% | [10]; at 11.0 µM 1% | [10]; at 33.0 µM 3% | [10]; at 100.0 µM 0% | [15]; at 1.2 µM -2% | [15]; at 3.7 µM -1% | [15]; at 11.0 µM 1% | [15]; at 33.0 µM 21% | [15]; at 100.0 µM 1% | [12]; [16] -18% | [13]; at 1.2 µM 3% | [13]; at 3.7 µM 10% | [13]; at 11.0 µM 31% | [13]; at 33.0 µM 39% | [13]; at 100.0 µM -1%
active: [3]; [17] 80% | [3]; at 50.0 µM 81% | [4]; [17] 95% | [4]; at 50.0 µM 90.4% | [6]; [17] 93% | [6]; at 50.0 µM 84.3% | [9]; [17] 94% | [9]; at 50.0 µM 78.3% | [12]; [17] 96% | [12]; at 50.0 µM 83.2%

O=C(c1ccccc1)[C@H]1Nc2ccc(Cl)cc2[C@H]2OCCC[C@@H]12
active: [2]; at 100.0 µM 88% | [3]; at 100.0 µM 91% | [4]; at 100.0 µM 90%
inactive: [1]; at 1.2 µM -16% | [1]; at 3.7 µM -20% | [1]; at 11.0 µM -25% | [1]; at 33.0 µM -2% | [1]; at 100.0 µM 14% | [2]; at 1.2 µM -19% | [2]; at 3.7 µM -23% | [2]; at 11.0 µM -39% | [2]; at 33.0 µM 32% | [3]; at 1.2 µM -2% | [3]; at 3.7 µM -2% | [3]; [16] 7% | [3]; at 11.0 µM -6% | [3]; at 33.0 µM 33% | [3]; [17] 4% | [3]; at 50.0 µM 67.2% | [4]; at 1.2 µM -23% | [4]; at 3.7 µM -25% | [4]; [16] -13% | [4]; at 11.0 µM -25% | [4]; at 33.0 µM -6% | [4]; [17] 49% | [4]; at 50.0 µM 12.9% | [5]; at 1.2 µM -40% | [5]; at 3.7 µM -23% | [5]; at 11.0 µM -41% | [5]; at 33.0 µM 31%
